Measurements as given in PubChem BioAssay (NCI).
This is part of a sample that, as a whole, favours compounds with a hit. Of some 83,000 tested, about 20% had one in any assay.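 Negative percent growth values reflect cell death: -40 means 40% of the cells present at the start died, and -100 means all died.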 The source made the active and inactive calls.

test system: HOP-62 NSCLC; experiment: NCI-60 one-dose screen, 48 h (100 = growth as untreated, 0 = no growth, -100 = all killed); details: 10 µM unless noted
Description: Growth inhibition of the HOP-62 human Non-Small Cell Lung tumor cell line is measured as a screen for anti-cancer activity. Cells are grown in 96 well plates and exposed to the test compound for 48 hours. Compounds are tested at a single concentration, which is 10^-5 M for most compounds. The reported endpoint is percent growth (GI% or GIPRCNT), where numbers from 0 - 100% represent growth inhibition, and numbers from -100% - 0 represent cell death. For example, a value of 40 represents 60% growth inhibition. A value of 0 means no net growth occurred over the course of the experiment. A value of -40 indicates 40% of cells at the beginning of the experiment died by the end of the experiment. A value of -100 means all cells are dead at the end of the experiment.
NCI-60 Human Tumor Cell Lines Screen was performed using the standard one-dose NCI protocol, which is described in more detail at https://dtp.cancer.gov/discovery_development/nci-60/default.htm.
Compounds with GIPRCNT values below 10 were considered active. Activity score was based on GIPRCNT using the following formula: […]
Score is 0 for GIPRCNT values of 100 or above, 50 for GIPRCNT values of 0, and 100 for GIPRCNT values of -100.

SMILES | growth
Clc1ccc(C(/C=C/c2sc(Cl)nc2Cl)=N/Nc2cc(Cl)cc(Cl)c2)cc1 | 99.1% (inactive)
Cc1nc2cnc(N)c(C#Cc3cncc(C(=O)Nc4ccc(CN5CCN(C)CC5)c(C(F)(F)F)c4)c3)c2nc1C | 11.9% (inactive)
CN(C)c1ccc2nc3ccc(=[N+](C)C)c([N+](=O)[O-])c-3sc2c1 | 64.2% (inactive)
CCS(=O)(=O)c1ncnc2nc[nH]c12 | 93.5% (inactive)
Cc1c(C(=O)N[C@@H](Cc2ccccc2)C(=O)C(=O)NCc2ccc(F)cc2)[nH]c2ccccc2c1=O | 106% (inactive)
CCOC(=O)C1=C(N)Oc2c(sc3c(CC)cccc23)C1c1ccc(F)cc1 (stereo not given) | 32% (inactive)
O=c1ccn(Cc2cn(-c3c4ccccc4nc4ccccc34)nn2)c(=O)[nH]1 | 97.7% (inactive)
Cc1cc2nc3cc(C)c(N)cc3[n+](-c3ccccc3)c2cc1N | 52.7% (inactive)
CCCCCCCCCCCCCCCCCCOc1ccccc1CCCOP(=O)(O)OCC[N+](C)(C)C | 59.3% (inactive)
COc1ccc(C(=O)n2nc(-c3ccccc3)nc2N)cc1OC | 79.7% (inactive)
COc1cc(CCC[P+](c2ccccc2)(c2ccccc2)c2ccccc2)c(OC)c(OC)c1OC | 82.1% (inactive)
O=C(Cc1ccc(F)c(Cl)c1)Nc1cc(C2(C(F)(F)F)CC2)nn1CC1CCCCC1 | -8.44% (active)
CCCCC[C@H](O)C/C=C1/C(=O)C=C[C@@H]1C/C=C\CCCC(=O)O | 84.1% (inactive)
CCOC(=O)Nc1ccc(-c2nc(-c3cccc(OCCN4CCOCC4)c3)c(-c3ccnc(Br)c3)[nH]2)cc1 | 50.8% (inactive)
CCCCn1c(=O)c(-c2cc(-c3ccc(Cl)cc3)nc(-c3ccc(Cl)cc3)c2)cc2cc(Cl)ccc21 | 104% (inactive)
C=C(C)C1CCC2(C)OC2C1 (stereo not given) | 94.6% (inactive)
COc1ccc(-c2conc2-c2ccccc2)cc1 | 42.4% (inactive)
COc1cc2cc(Oc3ccc(NC(=O)Nc4ccc(Cl)c(Cl)c4)cc3)c(C)nc2cc1OCCN1CCOCC1 | 105% (inactive)
Cc1nc2ccccc2c(/C=C/c2ccccc2)c1C(=O)/C=C/c1ccc(C(F)(F)F)cc1 | -21.9% (active)
Cc1cccc2c3c(sc12)C(c1ccc(Cl)cc1)C(C#N)=C(N)O3 (stereo not given) | 38.7% (inactive)

SMILES | growth
COc1cc2cc(Oc3ccc(NC(=O)Nc4ccc(Cl)c(C(F)(F)F)c4)cc3)c(C)nc2cc1OCCN1CCOCC1 | 27.6% (inactive)
CCOC(=O)c1nc(Nc2ccc(C(C)=O)cc2)sc1C | 105% (inactive)
Cc1ccccc1C(=O)NN | 93.3% (inactive)
Cc1c(C(=O)NCCCc2ccccc2)sc2ncc(-c3ccc(Br)cc3)n12 | 99.3% (inactive)
COc1ccc(-c2[nH]c3ccc(OC)cc3c2/C=C(\C#N)S(=O)(=O)c2ccccc2)cc1 | 69.1% (inactive)
Cc1ccc(C(=O)N/N=C/c2cccc(Oc3ccccc3)c2)cn1 | 71.6% (inactive)
O=C(N/N=C/[C@H](O)[C@@H](O)[C@@H](O)[C@H](O)CO)c1ccc(NC(=O)c2cccnc2)cc1 | 113% (inactive)
COc1nc2ccc(C)cc2cc1-c1nc2c(cnn2-c2ccccc2)c(=O)[nH]1 | 70.9% (inactive)
COc1ccc(S(=O)(=O)n2cc(C3OC(c4cc(OC)c(OC)c(OC)c4)=NN3C(C)=O)c3ccccc32)cc1OC (stereo not given) | 78.1% (inactive)
O=C1/C(=C/c2ccc(F)cc2)Sc2c(Br)cccc21 | 69.1% (inactive)
CC/C=C\C[C@@H](O)C/C=C1/C(=O)C=C[C@H]1C/C=C\CCCC(=O)OC | -31.6% (active)
COc1cc(C(=O)N2N=C(c3ccc(S(C)(=O)=O)cc3)CC2c2ccco2)cc(OC)c1OC (stereo not given) | 67.3% (inactive)
O=C1CCC(C(=O)NCCNCCNC(=O)C2CCC(=O)N2)N1 (stereo not given) | 93.7% (inactive)
CCOc1c(B(O)O)cccc1-c1nc2ccc3[nH]ncc3c2c2c1CCCC2 | 48.3% (inactive)
Cc1ccc(-c2nc(N3CCN(C(=O)c4ccc(OC(F)(F)F)cc4)CC3)c3ccccc3n2)cc1 | 99.3% (inactive)
O=C(S)CNC(=O)c1ccccc1 | 92.7% (inactive)
c1ccc2c(-c3nc(-c4c[nH]c5ccncc45)cs3)c[nH]c2c1 | 49.3% (inactive)
c1ccc(CO[C@H]2CO[C@H]3[C@@H]2OC[C@@H]3Oc2ccc(Nc3ncnc4ccsc34)cc2)cc1 | 86.5% (inactive)
CN1CCN(c2ccc(-c3cc4c(Nc5ccc(F)c(Cl)c5)ncnn4c3)cc2)CC1 | 103% (inactive)
C=C1CC[C@H](C(C)C)[C@@H]2[C@H]1[C@H]1CC(=C)[C@@H](O)CC[C@@](C)(O)[C@@H]2O1 | 84.3% (inactive)
